From PubChem
ALDH1A1 inh: blocks purified human ALDH1A1 activity; P00352; Purified ALDH1A1, NADH fluorescence, propionaldehyde substrate; Potency, µM (highest dose often 75.3 µM), inactives show at the top dose activity, negative = inhibition, hits mostly inhibitors; 220,000 compounds, 7.3% hits; AID 1030;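 further: potency means the concentration at half of the fitted maximal effect; plate controls were no enzyme wells and a reference inhibitor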
HTT cytoprotect: cytoprotection in Huntington HTT-Q103 PC12 cell model; PC12 HTT-Q103 induced, cytoprotection, ATP luminescence, 40 h; Potency, µM (doses to about 56.4 µM), for the others: cytoprotection (ATP increase), usual class: activators; 230,000 compounds, 0.14% hits; active means well fitted curve in the direction sought with a large enough effect; inconclusive means small, poorly fitted or top-dose-only effect, or another doubt; inactive means no such curve, though single readings can be large; an effect the other way counts as inactive or inconclusive; further: potency means the concentration at half of the fitted maximal effect; % of control where 0% means no effect; nearly all actives have a fitted effect of over 45% in size
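ATP quantification (ATPlite) reports survival of PC12 cells in which tebufenozide, 100 nM final, switches on Htt exon 1 with 103 glutamines linked to GFP; compounds are titrated.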
CBFb-RUNX1 inh: blocks binding between human CBF-beta and RUNX1 | Q01196+Q13951 | AlphaScreen CBFb-His/RUNX1-biotin binding, biochemical | Potency, µM (top dose mostly 59.8 µM), without a hit: at the top dose activity, negative = inhibition, usual class: inhibitors | 230,000 tested, under 10 active; active means well fitted curve in the direction sought with a large enough effect; inconclusive means small, poorly fitted or top-dose-only effect, or another doubt; inactive means no such curve, though single readings can be large; an effect the other way counts as inactive or inconclusive; further: % of control where 0% means no effect
Target sequence (Q01196 whole entry, looked up): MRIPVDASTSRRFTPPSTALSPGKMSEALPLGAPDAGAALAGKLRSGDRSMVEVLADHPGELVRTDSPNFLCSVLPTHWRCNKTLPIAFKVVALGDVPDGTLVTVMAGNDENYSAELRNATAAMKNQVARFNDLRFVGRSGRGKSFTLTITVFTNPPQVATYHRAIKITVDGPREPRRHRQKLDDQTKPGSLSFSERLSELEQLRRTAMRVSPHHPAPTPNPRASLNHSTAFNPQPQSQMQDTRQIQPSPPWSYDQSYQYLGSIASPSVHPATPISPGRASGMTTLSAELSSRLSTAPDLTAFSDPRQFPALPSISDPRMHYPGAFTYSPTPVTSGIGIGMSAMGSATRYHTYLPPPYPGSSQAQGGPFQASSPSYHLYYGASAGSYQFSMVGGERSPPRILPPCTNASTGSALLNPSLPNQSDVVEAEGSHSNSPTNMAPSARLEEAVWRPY
Target sequence (Q13951 whole entry, looked up): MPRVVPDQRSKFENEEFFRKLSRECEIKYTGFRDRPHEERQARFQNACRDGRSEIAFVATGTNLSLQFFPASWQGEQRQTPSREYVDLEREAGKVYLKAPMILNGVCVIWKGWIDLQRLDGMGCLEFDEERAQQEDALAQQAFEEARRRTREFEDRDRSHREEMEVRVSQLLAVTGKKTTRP
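Proteins preincubated together for 20 min at RT before compound addition; 15 min later, nickel and streptavidin beads were added and left 90 min prior to AlphaScreen measurement.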
HPGD block: inhibitors of human 15-hydroxyprostaglandin dehydrogenase (HPGD); 150,000 compounds, 4.3% hits; purified HPGD, NADH fluorescence kinetic, PGE2 substrate; AID 894; P15428; Potency, µM, for the others: top-dose activity change, negative = inhibition, most hits filed as inhibitors; further: potency means the concentration at half of the fitted maximal effect; on the % scale 0 is the no-effect control and ±100 the full control effect
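20 nM HPGD preincubated 15 min at room temperature with compound in 50 mM Tris-HCl pH 8, 0.01% Tween 20. Started with 1 mM NAD+ and 30 uM prostaglandin E2; NADH fluorescence (360/450 nm) read 5 times over 30-s intervals, last minus first.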
HTT aggregate: mutant huntingtin aggregation inhibition; PC12 HttQ103-GFP aggregates, Acumen cytometry, 40 h; Potency, µM (titrated, usually from 46.1 µM), for inactives: at the highest dose activity change, negative = inhibition, usual class: inhibitors; 220,000 compounds, 1.1% hits; active means well fitted curve in the direction sought with a large enough effect; inconclusive means small, poorly fitted or top-dose-only effect, or another doubt; inactive means no such curve, though single readings can be large; an effect the other way counts as inactive or inconclusive; further: potency means the concentration at half of the fitted maximal effect; on the % scale 0 is the no-effect control and ±100 the full control effect; nearly all actives have a fitted effect of over 60% in size
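PC12/HTTQ103-GFP, ecdysone-inducible; teb 100 nM; cpd qHTS titration; GFP aggregates read on laser cytometer, Ex 488/Em 500-530 nm.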
JMJD2E inh: inhibitors of human JMJD2E histone demethylase; B2RXH2; JMJD2E catalytic domain, FDH-coupled NADH fluorescence (FDH is formaldehyde dehydrogenase); Potency, µM (top dose mostly 57.1 µM), without a hit: at the highest dose activity change, negative = inhibition, most hits filed as inhibitors; 230,000 compounds, 1.6% hits; AID 2147;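 further: potency means the concentration at half of the fitted maximal effect; 0% = wells with enzyme and -100% = buffer wells without enzyme; nearly all actives have a fitted effect of over 50% in size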
Starred values were filed as active, the others as inactive; ? = inconclusive; . = not tested or not shown; ! = not active in a repeat; [ ] = remark or other dose. Only some compounds are listed: those with a hit (about 9.8% of all), similar ones and a draw of the others. Unless noted, the call rests on the fitted dose curve; in most records, active means well fitted inhibition curve with a large enough effect (not every such curve was filed as active); inconclusive means small, poorly fitted or top-dose-only effect, or another doubt; inactive means no such curve, though single readings can be large or run the other way.

SMILES	ALDH1A1 inh	HTT cytoprotect	CBFb-RUNX1 inh	HPGD block	HTT aggregate	JMJD2E inh
COc1ccc(S(=O)(=O)NCc2c(-c3ccccc3)noc2C)c(OC)c1	2.5µM*	2%[10 µM]	8%	.	2%[9.22 µM]	-5%
NC(=S)NN=C1C2CC3CC(C2)CC1C3	25µM*	1%[10 µM]	-5%	.	10%	?
O=C1C(Nc2ccc(O)cc2)=C/C(=N/S(=O)(=O)c2cccs2)c2ccccc21	?	-57%[10 µM]	.	.	2.5µM*	25%
Cc1cc(C)nc(/N=C(\N)C2=C(O)CC(C)(C)CC2=O)n1	3.2µM*	-9%	2%	-5%	2%	-2%
CC(C)c1ccc(OCC(=O)NC2=NCCS2)cc1	?	-41%	0%	.	2%	-5%
Cc1ccc(/C=N/NC(=O)Cc2cccn2C)s1	3%	3%[10 µM]	-3%	7.1µM*	-7%	-5%
COc1c(S(=O)(=O)NCCCN2CCOCC2)ccc(Cl)c1Cl	.	5%[10 µM]	6%	.	26%[9.22 µM]	-2%
COc1ccc(/C=N/NC(=O)Cn2nc([N+](=O)[O-])cc2C)c(OC)c1OC	-3%	5%[10 µM]	-6%	.	2%[9.22 µM]	4%
COc1ccc(S(=O)(=O)N2CCCN(CC(=O)Nc3ccc4c(c3)OCO4)CC2)cc1	?	-16%	-11%	-4%	7%	-4%
S=c1[nH]nc(CNc2cccc(Cl)c2)o1	32µM*	.	-6%	.	.	?
Cc1nn2c(COc3ccc(NC(=O)C(C)C)cc3)nnc2c2ccccc12	-6%	-68%	-6%	.	11%	2%
Cc1c(Cl)cccc1NC(=S)/C(=C(\[O-])c1ccc(Cl)s1)[n+]1ccccc1	9%	-20%[10 µM]	-18%	?	13%	-8%
NC(=O)c1c(NC(=S)Nc2ccc(F)cc2)sc2c1CCCC2	10µM*	-7%[10 µM]	2%	.	-15%[9.22 µM]	-9%
COc1ccc(CNC(=O)c2c([S-])n(-c3ccc(C)cc3)c3cccc[n+]23)cc1	?	-30%	-6%	.	-12%	?
Cc1ccc(C)c(-n2c(C)cc(/C=N/NC(=O)c3c(C)nc4cc(C)ccn34)c2C)c1	13µM*	7%[10 µM]	11%	?	-9%	4%
Cc1ccc(NC(=O)/C=C\C(=O)NCC(=O)O)cc1C	5µM*	.	1%	-18%	8%	-3%
NC(=O)C1CCCN1C(=O)C(Cc1cnc[nH]1)NC(=O)C1CCC(=O)N1 (stereo not drawn)	.	.	1%	.	.	.
CC(C)OC(=O)NC(C)(C)COC(=O)Nc1cccc(Cl)c1	-2%	-2%[10 µM]	9%	1%	1%	2%
COc1ccc(C(c2c(N)[nH]c(=S)[nH]c2=O)c2c(N)[nH]c(=S)[nH]c2=O)cc1	.	8%[10 µM]	6%	.	-38%[9.22 µM]	-5%
COc1ccc(CCNS(=O)(=O)c2ccccc2)cc1OC	-8%	-3%	-9%	-10%	3.5µM*	6%
COc1ccc(CSc2nc3ccccc3c(=O)n2CCCN2CCOCC2)cc1F	?	-19%[10 µM]	-4%	.	2%	2%
COC(=O)CC1=NN(c2ccccc2)C(=O)/C1=C\c1ccc(OC)cc1	?	-24%[10 µM]	-24%	14µM*	7%	-2%
Cc1ccccc1C(=O)N1CCC(C(N)=O)CC1	?	17%	4%	-10%	13%	-3%
Nc1ccc(CC2SC(=O)NC2=O)cc1 (stereo not drawn)	-7%	7%	15%	-13%	-9%	-20%
COc1cc(CNn2c(C)n[nH]c2=S)cc(Cl)c1OCc1ccc(F)cc1	-1%	-18%	-23%	13µM*	-32%	-11%
O=S(=O)(c1ccc(Cl)cc1)N1c2ccccc2Oc2nc3ccccc3nc21	25µM*	-38%[10 µM]	?	-13%	-18%	-28%
O=C(Nc1ccccn1)C1COc2ccccc2O1 (stereo not drawn)	-4%	-11%[10 µM]	2%	-18%	-8%	4%
